Holding throughout (assay): DAPPL (digital affinity profiling via proximity ligation, sequencing); 10 mM Tris-HCl pH 7.5, 50 mM NaCl, 1 mM DTT, 4% glycerol, room temperature, 30 min; GST-TFs on glutathione beads, 16-mer random dsDNA library, 0.1% formaldehyde crosslink after washing; high values mean tight binding
Holding throughout (conditions): protein: recombinant; tags: N-terminal GST; dsDNA, one strand shown

Test [1] has as its target T1, FLI1 (Homo sapiens, UniProt Q01543 1-452).
T1 sequence: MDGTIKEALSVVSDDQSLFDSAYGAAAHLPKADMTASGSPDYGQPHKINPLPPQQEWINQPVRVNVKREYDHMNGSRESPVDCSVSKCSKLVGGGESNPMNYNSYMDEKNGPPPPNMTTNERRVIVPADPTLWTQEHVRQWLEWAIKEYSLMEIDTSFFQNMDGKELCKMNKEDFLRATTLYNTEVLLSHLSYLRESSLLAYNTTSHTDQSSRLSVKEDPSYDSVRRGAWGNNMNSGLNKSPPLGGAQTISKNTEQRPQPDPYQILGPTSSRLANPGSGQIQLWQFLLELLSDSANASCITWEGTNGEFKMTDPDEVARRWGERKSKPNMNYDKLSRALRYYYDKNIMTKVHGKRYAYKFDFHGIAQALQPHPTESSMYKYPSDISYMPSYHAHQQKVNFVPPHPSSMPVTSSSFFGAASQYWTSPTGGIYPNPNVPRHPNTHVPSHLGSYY
A digest of the protocol:
(§1)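 Pools were built from human transcription factors expressed in yeast as GST fusions, captured on glutathione beads and DNA-barcoded, along with a tag-only sample. Incubation with 200 nmole of a 16-mer random double-stranded DNA library lasted 30 min at room temperature in Tris/NaCl/DTT/glycerol buffer, and was followed by washing, 0.1% formaldehyde crosslinking, proximity ligation, PCR amplification and Illumina NextSeq500 sequencing. Binding signal is the quotient of each hexamer's read frequency for a factor and its frequency for the tag-only sample.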

Test [2] has as its target T2, ELK1 (Homo sapiens, UniProt P19419 1-428).
T2 sequence: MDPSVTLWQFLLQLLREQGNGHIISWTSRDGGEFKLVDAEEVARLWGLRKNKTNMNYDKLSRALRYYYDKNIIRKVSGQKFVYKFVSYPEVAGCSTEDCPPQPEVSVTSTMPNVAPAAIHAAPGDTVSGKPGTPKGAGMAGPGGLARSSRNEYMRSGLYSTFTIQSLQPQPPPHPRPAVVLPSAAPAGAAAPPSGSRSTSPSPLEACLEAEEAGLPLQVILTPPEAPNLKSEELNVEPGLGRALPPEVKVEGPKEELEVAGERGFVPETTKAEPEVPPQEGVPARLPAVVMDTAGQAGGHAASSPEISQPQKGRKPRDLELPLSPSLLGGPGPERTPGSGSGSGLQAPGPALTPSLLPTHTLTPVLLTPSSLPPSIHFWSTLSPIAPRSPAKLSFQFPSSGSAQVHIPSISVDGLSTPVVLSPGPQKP
A digest of the protocol:
as §1

Test [3] deals with T3, GABPA (Homo sapiens, UniProt Q06546 1-454).
T3 sequence: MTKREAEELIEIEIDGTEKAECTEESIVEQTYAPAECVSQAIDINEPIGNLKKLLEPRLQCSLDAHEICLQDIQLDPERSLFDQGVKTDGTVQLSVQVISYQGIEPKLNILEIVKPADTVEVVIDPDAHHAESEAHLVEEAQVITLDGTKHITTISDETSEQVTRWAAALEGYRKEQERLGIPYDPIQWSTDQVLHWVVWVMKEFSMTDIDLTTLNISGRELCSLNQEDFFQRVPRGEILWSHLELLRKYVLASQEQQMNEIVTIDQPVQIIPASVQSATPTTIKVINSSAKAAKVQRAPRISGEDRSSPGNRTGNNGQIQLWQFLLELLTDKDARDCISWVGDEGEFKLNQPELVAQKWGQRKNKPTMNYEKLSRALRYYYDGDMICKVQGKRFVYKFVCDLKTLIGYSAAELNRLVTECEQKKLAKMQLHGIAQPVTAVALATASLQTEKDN
A digest of the protocol:
as §1

Test [4] has as its target T4, ERG (Homo sapiens, UniProt P11308 1-479).
T4 sequence: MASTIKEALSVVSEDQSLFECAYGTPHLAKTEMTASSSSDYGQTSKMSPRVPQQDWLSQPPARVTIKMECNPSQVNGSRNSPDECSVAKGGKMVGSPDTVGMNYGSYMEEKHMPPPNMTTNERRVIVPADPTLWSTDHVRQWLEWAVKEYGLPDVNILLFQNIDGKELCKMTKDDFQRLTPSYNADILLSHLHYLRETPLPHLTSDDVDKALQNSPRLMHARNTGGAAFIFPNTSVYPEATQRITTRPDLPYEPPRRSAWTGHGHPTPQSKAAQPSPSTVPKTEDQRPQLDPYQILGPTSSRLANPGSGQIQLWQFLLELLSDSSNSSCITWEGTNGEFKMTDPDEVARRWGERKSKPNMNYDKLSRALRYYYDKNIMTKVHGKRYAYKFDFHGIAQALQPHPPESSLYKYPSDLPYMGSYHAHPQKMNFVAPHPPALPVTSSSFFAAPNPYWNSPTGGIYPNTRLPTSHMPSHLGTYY
A digest of the protocol: as §1

The target of test [5] is ELF1 (Homo sapiens, UniProt P32519 1-619). A digest of the protocol: as §1
Chain of ELF1 (P32519 whole entry): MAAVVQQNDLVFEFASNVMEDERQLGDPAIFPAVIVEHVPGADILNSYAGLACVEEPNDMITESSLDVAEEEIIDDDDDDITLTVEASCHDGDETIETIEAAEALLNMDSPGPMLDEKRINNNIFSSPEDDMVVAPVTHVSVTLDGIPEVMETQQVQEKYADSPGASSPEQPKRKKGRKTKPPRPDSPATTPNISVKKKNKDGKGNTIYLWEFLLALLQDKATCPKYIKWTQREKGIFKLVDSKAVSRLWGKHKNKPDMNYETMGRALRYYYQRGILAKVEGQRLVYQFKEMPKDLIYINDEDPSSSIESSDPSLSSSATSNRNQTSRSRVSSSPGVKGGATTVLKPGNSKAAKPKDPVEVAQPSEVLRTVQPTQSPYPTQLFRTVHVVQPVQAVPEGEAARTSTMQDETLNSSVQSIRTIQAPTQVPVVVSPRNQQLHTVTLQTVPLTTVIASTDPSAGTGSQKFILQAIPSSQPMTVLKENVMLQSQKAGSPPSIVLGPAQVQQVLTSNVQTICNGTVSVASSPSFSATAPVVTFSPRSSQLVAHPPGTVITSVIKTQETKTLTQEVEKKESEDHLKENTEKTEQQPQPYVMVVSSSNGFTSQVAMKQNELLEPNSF
In test [6] the target is T5, EHF (Homo sapiens, UniProt Q9NZC4 1-300).
T5 sequence: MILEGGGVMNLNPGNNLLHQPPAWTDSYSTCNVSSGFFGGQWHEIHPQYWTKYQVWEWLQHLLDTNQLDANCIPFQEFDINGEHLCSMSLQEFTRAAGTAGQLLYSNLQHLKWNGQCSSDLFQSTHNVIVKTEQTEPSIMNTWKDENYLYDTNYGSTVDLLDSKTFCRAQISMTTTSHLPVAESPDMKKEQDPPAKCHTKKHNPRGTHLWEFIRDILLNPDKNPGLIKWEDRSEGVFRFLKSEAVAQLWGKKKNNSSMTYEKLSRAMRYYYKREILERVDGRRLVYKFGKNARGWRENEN
Put shortly: as §1

The target in test [7] is SPI1 (Homo sapiens, UniProt P17947 1-270). Put shortly: as §1
For test [8], the target named is SPIB (Homo sapiens, UniProt Q01892 1-262). Put shortly:
as §1

Test [9] deals with T6, ELK3 (Homo sapiens, UniProt P41970 1-407).
T6 sequence: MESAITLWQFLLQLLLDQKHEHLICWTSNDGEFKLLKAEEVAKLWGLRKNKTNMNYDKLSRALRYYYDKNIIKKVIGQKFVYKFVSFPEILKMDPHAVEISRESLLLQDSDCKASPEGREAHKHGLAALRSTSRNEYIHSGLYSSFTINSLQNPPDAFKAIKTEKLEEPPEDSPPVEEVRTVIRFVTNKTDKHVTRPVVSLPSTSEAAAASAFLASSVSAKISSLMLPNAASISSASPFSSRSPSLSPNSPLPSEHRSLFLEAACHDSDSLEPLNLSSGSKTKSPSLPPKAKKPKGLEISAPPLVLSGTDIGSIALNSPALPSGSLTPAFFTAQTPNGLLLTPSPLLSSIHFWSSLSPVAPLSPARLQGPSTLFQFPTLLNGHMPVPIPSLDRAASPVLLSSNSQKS
A digest of the protocol:
as §1

Chain of SPIB (Q01892 whole entry): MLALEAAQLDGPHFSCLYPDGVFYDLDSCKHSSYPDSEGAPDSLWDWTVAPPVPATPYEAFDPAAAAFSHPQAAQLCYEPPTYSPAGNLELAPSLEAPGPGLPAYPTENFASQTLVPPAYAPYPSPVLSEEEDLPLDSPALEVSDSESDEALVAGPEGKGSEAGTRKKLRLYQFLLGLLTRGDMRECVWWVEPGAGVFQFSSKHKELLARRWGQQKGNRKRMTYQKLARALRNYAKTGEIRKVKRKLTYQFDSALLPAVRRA

Consider CATCTT, for which the binding signal is 1.18 fold enrichment (6-mer frequency, TF over GST control) in test [1]; 1.27 fold enrichment (6-mer frequency, TF over GST control) in [2]; 1.17 fold enrichment (6-mer frequency, TF over GST control) in test [3]; 1.27 fold enrichment (6-mer frequency, TF over GST control) in test [4]; 1.25 fold enrichment (6-mer frequency, TF over GST control) in [5]; 1.2 fold enrichment (6-mer frequency, TF over GST control) in [6]. Further, the binding signal in test [7] is 1.21 fold enrichment (6-mer frequency, TF over GST control); in test [8], 1.21 fold enrichment (6-mer frequency, TF over GST control); in test [9], 1.29 fold enrichment (6-mer frequency, TF over GST control).
Take GAACTC: the binding signal in test [1] is 1.28 fold enrichment (6-mer frequency, TF over GST control); in test [2], 1.22 fold enrichment (6-mer frequency, TF over GST control); in [3] it was 1.31 fold enrichment (6-mer frequency, TF over GST control); in [4], 1.26 fold enrichment (6-mer frequency, TF over GST control); in [5], 1.29 fold enrichment (6-mer frequency, TF over GST control); in test [6] it was 1.28 fold enrichment (6-mer frequency, TF over GST control). Also, the binding signal is 1.39 fold enrichment (6-mer frequency, TF over GST control) in test [7]; 1.28 fold enrichment (6-mer frequency, TF over GST control) in [8]; 1.33 fold enrichment (6-mer frequency, TF over GST control) in test [9].
In the case of AACTAA, the binding signal is 1.39 fold enrichment (6-mer frequency, TF over GST control) in test [1]; 1.27 fold enrichment (6-mer frequency, TF over GST control) in [2]; 1.38 fold enrichment (6-mer frequency, TF over GST control) in [3]; 1.33 fold enrichment (6-mer frequency, TF over GST control) in test [4]; 1.42 fold enrichment (6-mer frequency, TF over GST control) in test [5]; 1.42 fold enrichment (6-mer frequency, TF over GST control) in [6]. Also, the binding signal in test [7] was 1.38 fold enrichment (6-mer frequency, TF over GST control); in test [8] it was 1.41 fold enrichment (6-mer frequency, TF over GST control); in test [9] it was 1.4 fold enrichment (6-mer frequency, TF over GST control).
With AATGTT, the binding signal in test [1] is 1.55 fold enrichment (6-mer frequency, TF over GST control); in test [2], 1.47 fold enrichment (6-mer frequency, TF over GST control); in test [3], 1.49 fold enrichment (6-mer frequency, TF over GST control); in test [4], 1.48 fold enrichment (6-mer frequency, TF over GST control); in [5] it was 1.57 fold enrichment (6-mer frequency, TF over GST control); in test [6], 1.56 fold enrichment (6-mer frequency, TF over GST control). Also, the binding signal in test [7] is 1.47 fold enrichment (6-mer frequency, TF over GST control); in [8] it was 1.58 fold enrichment (6-mer frequency, TF over GST control); in [9] it was 1.47 fold enrichment (6-mer frequency, TF over GST control).
Take CCTGCT: the binding signal in [1] was 1.46 fold enrichment (6-mer frequency, TF over GST control); in [2] it was 1.72 fold enrichment (6-mer frequency, TF over GST control); in test [3], 1.46 fold enrichment (6-mer frequency, TF over GST control); in test [4] it was 1.65 fold enrichment (6-mer frequency, TF over GST control); in test [5], 1.61 fold enrichment (6-mer frequency, TF over GST control); in test [6], 1.61 fold enrichment (6-mer frequency, TF over GST control). In addition, the binding signal in test [7] was 1.78 fold enrichment (6-mer frequency, TF over GST control); in [8], 1.59 fold enrichment (6-mer frequency, TF over GST control); in test [9], 1.61 fold enrichment (6-mer frequency, TF over GST control).
Turning to TAGCAC, the binding signal in [1] is 1.16 fold enrichment (6-mer frequency, TF over GST control); in [2] it was 1.12 fold enrichment (6-mer frequency, TF over GST control); in test [3], 1.24 fold enrichment (6-mer frequency, TF over GST control); in [4], 1.15 fold enrichment (6-mer frequency, TF over GST control); in test [5], 1.15 fold enrichment (6-mer frequency, TF over GST control); in [6] it was 1.16 fold enrichment (6-mer frequency, TF over GST control). In addition, the binding signal in test [7] is 1.06 fold enrichment (6-mer frequency, TF over GST control); in [8], 1.15 fold enrichment (6-mer frequency, TF over GST control); in [9], 1.19 fold enrichment (6-mer frequency, TF over GST control).
In the case of TCGCTA, the binding signal in test [1] is 1.17 fold enrichment (6-mer frequency, TF over GST control); in [2], 1.09 fold enrichment (6-mer frequency, TF over GST control); in test [3], 1.24 fold enrichment (6-mer frequency, TF over GST control); in [4] it was 1.07 fold enrichment (6-mer frequency, TF over GST control); in [5] it was 1.11 fold enrichment (6-mer frequency, TF over GST control); in test [6], 1.02 fold enrichment (6-mer frequency, TF over GST control). For the same sequence, the binding signal in test [7] is 1.04 fold enrichment (6-mer frequency, TF over GST control); in [8], 1.05 fold enrichment (6-mer frequency, TF over GST control); in test [9], 1.23 fold enrichment (6-mer frequency, TF over GST control).
As for GAAATC, the binding signal in [1] is 1.38 fold enrichment (6-mer frequency, TF over GST control); in [2], 1.47 fold enrichment (6-mer frequency, TF over GST control); in test [3] it was 1.34 fold enrichment (6-mer frequency, TF over GST control); in [4], 1.65 fold enrichment (6-mer frequency, TF over GST control); in test [5], 1.36 fold enrichment (6-mer frequency, TF over GST control); in test [6], 1.53 fold enrichment (6-mer frequency, TF over GST control). Also, the binding signal was 1.4 fold enrichment (6-mer frequency, TF over GST control) in [7]; 1.55 fold enrichment (6-mer frequency, TF over GST control) in test [8]; 1.42 fold enrichment (6-mer frequency, TF over GST control) in test [9].

Source of the values: paper PMC7862700, “An all-to-all approach to the identification of sequence-specific readers for epigenetic DNA modifications on cytosine”.
